Test [1] in a line: optical density shifts of acrAB sulA E. coli – strain DRC41, OD650, 48 h, E. coli filamentation inducer project, primary screen (AID 1152).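 Also: E. coli MC1000 strain DRC41 lacking acrAB efflux pump and sulA.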 The settings on record: higher = more signal, called active from +8 up or from −8 down.
Test [2] in a line: probe aLefty1 binding on compound microarray – biochemical, small-molecule microarray, 635/667 nm fluorescence, primary screen (AID 1153).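 Also: score merges spot fluorescence with signal-to-noise ratio from the scanned slide images.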 The settings on record: higher = more signal.
The nature of test [3]: plasmodial surface anion channel blockers, osmotic lysis – cell-based, P. falciparum Indochina, OD700, 1 h, primary screen (AID 1154). The settings on record: P. falciparum Indochina infected RBC osmotic lysis, higher = more signal, called active from +8 up or from −8 down.
The nature of test [4]: plasmodial surface anion channel blockers, osmotic lysis – cell-based, P. falciparum Indochina, OD700, 2 h, primary screen (AID 1155).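 Also: lysis reports solute entry through the parasite surface anion channel PSAC.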 To be noted: P. falciparum Indochina infected erythrocytes, higher = more signal, called active from +8 up or from −8 down.
Test [5] is described as follows: changes in parasitized red cell lysis, either direction – P. falciparum Indochina, OD700, 3 h, PSAC antagonist project, primary screen (AID 1156). The settings on record: P. falciparum-infected erythrocytes, osmotic lysis, higher = more signal, called active from +8 up or from −8 down.
Test [6] is described as follows: plasmodial surface anion channel blockers, osmotic lysis – cell-based, P. falciparum Indochina, OD700, 18 h, primary screen (AID 1157). To be noted: P. falciparum Indochina infected erythrocytes, osmotic lysis OD700, 18 h; higher = more signal, called active from +8 up or from −8 down.
Test [7] in a line: S6 kinase pathway phospho-S6 level changes – cell-based, A549, cytoblot, luminescence, serum-stimulated, primary screen (AID 1158).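 Also: serum-stimulated A549 lung adenocarcinoma cells; signal is phosphorylated S6 detected by cytoblot immunostaining with HRP secondary.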 To be noted: 5 h, higher = more signal.
For test [8], the target named is NADPH oxidase 2 (Homo sapiens) (UniProt P04839). As to the kind of experiment: compounds shifting NOX2 Amplex Red fluorescence – cell-based, HEK293-NOX2, PMA-stimulated, NOX inhibitor project, primary screen (AID 1159). Also: test concentration not given here. To be noted: 45 min, higher = more signal, called active from +8 up or from −8 down.
NADPH oxidase 2 (Homo sapiens), sequence (P04839 whole entry, looked up): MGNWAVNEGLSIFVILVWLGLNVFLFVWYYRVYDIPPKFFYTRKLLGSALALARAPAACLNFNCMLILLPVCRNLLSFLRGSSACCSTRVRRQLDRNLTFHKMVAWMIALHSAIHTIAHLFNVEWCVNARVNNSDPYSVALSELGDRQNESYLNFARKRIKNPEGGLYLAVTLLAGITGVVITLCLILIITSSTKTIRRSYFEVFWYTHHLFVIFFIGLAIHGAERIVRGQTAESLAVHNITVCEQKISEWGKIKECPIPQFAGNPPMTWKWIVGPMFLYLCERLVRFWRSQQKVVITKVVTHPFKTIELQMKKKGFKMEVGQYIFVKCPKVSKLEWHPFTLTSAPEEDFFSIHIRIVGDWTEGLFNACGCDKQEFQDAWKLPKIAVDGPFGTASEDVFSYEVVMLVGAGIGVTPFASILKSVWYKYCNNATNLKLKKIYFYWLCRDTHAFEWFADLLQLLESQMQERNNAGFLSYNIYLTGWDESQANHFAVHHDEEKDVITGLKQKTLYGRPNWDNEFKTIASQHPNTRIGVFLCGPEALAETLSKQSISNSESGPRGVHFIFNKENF
Test [9] addresses NADPH oxidase 4 (Homo sapiens) (UniProt Q9NPH5). As to the kind of experiment: compounds shifting NOX4 Amplex Red fluorescence – cell-based, HEK293-NOX4, tetracycline-induced, NOX inhibitor project, primary screen (AID 1160). To be noted: HEK293-NOX4, Amplex Red H2O2 fluorescence, 45 min; higher = more signal, called active from +8 up or from −8 down.
Test [10] deals with NADPH oxidase 5 (Homo sapiens) (UniProt Q96PH1). In words: compounds shifting NOX5 Amplex Red fluorescence – cell-based, HEK293-NOX5, NOX inhibitor project, primary screen (AID 1161). To be noted: HEK293-NOX5, ionomycin, 45 min, higher = more signal.
NADPH oxidase 5 (Homo sapiens), sequence (Q96PH1 whole entry, looked up): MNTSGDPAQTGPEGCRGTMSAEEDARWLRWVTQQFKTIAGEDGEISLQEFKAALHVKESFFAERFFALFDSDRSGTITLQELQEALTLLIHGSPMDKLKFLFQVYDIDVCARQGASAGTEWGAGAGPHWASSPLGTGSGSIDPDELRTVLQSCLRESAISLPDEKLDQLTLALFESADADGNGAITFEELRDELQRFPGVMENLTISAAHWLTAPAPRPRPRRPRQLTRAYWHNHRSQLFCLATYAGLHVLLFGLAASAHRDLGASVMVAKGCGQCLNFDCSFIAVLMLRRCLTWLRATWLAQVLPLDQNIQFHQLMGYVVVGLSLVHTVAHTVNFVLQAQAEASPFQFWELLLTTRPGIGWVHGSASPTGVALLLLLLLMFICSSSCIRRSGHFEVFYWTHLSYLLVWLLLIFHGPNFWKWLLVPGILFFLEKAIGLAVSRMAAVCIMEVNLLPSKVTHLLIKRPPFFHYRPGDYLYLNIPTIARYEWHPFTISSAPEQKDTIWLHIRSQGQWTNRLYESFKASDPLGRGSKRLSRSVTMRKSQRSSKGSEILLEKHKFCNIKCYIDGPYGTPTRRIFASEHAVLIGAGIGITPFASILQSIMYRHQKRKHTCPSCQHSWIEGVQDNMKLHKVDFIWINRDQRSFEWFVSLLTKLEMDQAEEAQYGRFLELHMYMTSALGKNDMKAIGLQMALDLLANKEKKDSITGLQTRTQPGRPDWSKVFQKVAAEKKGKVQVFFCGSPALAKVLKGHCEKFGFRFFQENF
A short description of test [11]: compound effects on lung adenocarcinoma cell viability – A549, calcein-AM fluorescence, 48 h, basal, profiling panel (AID 1162). Also: test concentration not given here. The settings on record: higher = more signal.
The nature of test [12]: compound effects on differentiated 3T3-L1 adipocyte viability – cell-based, 3T3-L1 adipocytes, calcein-AM fluorescence, 48 h, basal, profiling panel (AID 1163). Also: test concentration not given here. The settings on record: 3T3-L1 adipocytes viability, higher = more signal.
Test [13] is described as follows: compound effects on hepatocellular carcinoma cell viability – HepG2, calcein-AM fluorescence, 48 h, basal, profiling panel (AID 1164). Also: test concentration not given here. To be noted: higher = more signal.
Test [14] in a line: compound effects on multiple myeloma cell viability – MM1S, calcein-AM fluorescence, 48 h, basal, profiling panel (AID 1165).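 Also: viability of MM1S multiple myeloma cells under basal unstimulated conditions; test concentration not given here.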 The settings on record: higher = more signal.
Test [15] is described as follows: calcein-AM signal in unstimulated myeloma cells – cell-based, calcein-AM fluorescence, 48 h, PK04 Diversity Set, profiling panel (AID 1166).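 Also: cells grown under basal conditions without added stimulus; test concentration not given here.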 To be noted: RPMI8226 myeloma viability, higher = more signal.
Test [16] can be described thus: JC-1 mitochondrial signal, unstimulated HepG2 cells – cell-based, JC-1 fluorescence, 24 h, 100 nL compound, profiling panel (AID 1167). Also: test concentration not given here. To be noted: HepG2 mitochondrial potential, higher = more signal.
A short description of test [17]: JC-1 mitochondrial signal, unstimulated adipocytes – cell-based, JC-1 fluorescence, 3T3-L1 adipocytes, 24 h, 100 nL compound, profiling panel (AID 1168). Also: test concentration not given here. The settings on record: JC-1 mitochondrial fluorescence, higher = more signal, called active from +8 up or from −8 down.
Test [18] is described as follows: JC-1 mitochondrial signal, unstimulated myeloma cells – cell-based, JC-1 fluorescence, RPMI8226, 24 h, 100 nL compound, profiling panel (AID 1169). Also: test concentration not given here. To be noted: JC-1 mitochondrial potential fluorescence, higher = more signal.
A short description of test [19]: JC-1 mitochondrial signal, unstimulated MM1S myeloma – cell-based, JC-1 fluorescence, 24 h, 100 nL compound, profiling panel (AID 1170). Also: test concentration not given here. To be noted: MM1S mitochondrial potential, higher = more signal.
Test [20] in a line: resazurin metabolic signal in A549 cells – cell-based, resazurin fluorescence, 24 h, PK04 Diversity Set, profiling panel (AID 1171). Also: test concentration not given here. To be noted: A549 viability, higher = more signal, called active from +8 up or from −8 down. A general note: The colour change of resazurin is a common sign of viable cells or microbes.

Active and inactive are the calls of the source.

NADPH oxidase 4 (Homo sapiens), sequence (Q9NPH5 whole entry, looked up): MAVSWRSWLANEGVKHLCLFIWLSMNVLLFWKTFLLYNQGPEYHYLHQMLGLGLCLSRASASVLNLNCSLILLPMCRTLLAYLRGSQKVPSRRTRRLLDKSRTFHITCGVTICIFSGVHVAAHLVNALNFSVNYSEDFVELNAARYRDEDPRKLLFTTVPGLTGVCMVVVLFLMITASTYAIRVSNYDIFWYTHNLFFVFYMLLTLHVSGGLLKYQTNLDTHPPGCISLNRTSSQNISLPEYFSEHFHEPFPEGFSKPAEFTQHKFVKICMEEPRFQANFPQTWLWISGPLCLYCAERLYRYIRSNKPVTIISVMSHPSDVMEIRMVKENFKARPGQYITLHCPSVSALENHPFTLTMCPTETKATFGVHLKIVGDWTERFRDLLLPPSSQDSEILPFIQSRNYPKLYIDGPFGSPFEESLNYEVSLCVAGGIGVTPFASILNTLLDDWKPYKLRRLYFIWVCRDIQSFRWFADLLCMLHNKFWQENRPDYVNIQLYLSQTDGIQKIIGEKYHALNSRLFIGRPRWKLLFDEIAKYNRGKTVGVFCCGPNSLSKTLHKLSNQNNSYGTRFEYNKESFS

`O=C1O[C@@H](c2ccccc2)[C@@H](c2ccccc2)N2[C@@H](c3ccccc3OCCO)[C@]3(C(=O)Nc4ccc(C#CC5(O)CCCCCC5)cc43)[C@@H](C(=O)N3CCN(c4ncccn4)CC3)[C@H]12`: the z-score was 0.691 (inactive) in test [1]; 1.89 (inactive) in test [3]; 1.66 (inactive) in [4]; 2.21 (inactive) in [5]; 1.18 (inactive) in [6]; -0.451 in [7]. In addition, the z-score in [8] is 0.814 (inactive); in test [9], 0.343 (inactive); in test [10], 1.93; in test [11], -0.643; in test [12] it was 1.46; in test [13], 0.11. The z-score in [14] is -1.22; in [15], -2.29; in test [16], -0.457; in [17] it was 0.821 (inactive); in [18] it was -1.04; in [19] it was -0.796. The z-score in [20] is -0.697 (inactive). Besides, the composite z-score in test [2] was -0.0141.
In the case of `C=CC1c2cc(O)c(OC)cc2CCN1Cc1cccc(OC(F)(F)F)c1` (stereo not given), the z-score in test [1] was 0.277 (inactive); in [3], 5.32 (inactive); in test [4] it was 0.544 (inactive); in [5] it was 0.2 (inactive); in [6] it was 0.451 (inactive); in [7] it was -0.318. Also, the z-score in test [8] was -4.69 (inactive); in test [9], -2.9 (inactive); in test [10] it was -4.4; in [11], -1.97; in test [12] it was 0.566; in [13], -3.19. Besides, the z-score was -3.18 in test [14]; -2.2 in test [15]; -2.6 in [16]; -0.604 (inactive) in test [17]; -0.752 in test [18]; -1.85 in test [19]. Besides, the z-score in test [20] was -0.821 (inactive). The compound also displayed a composite z-score in test [2] of 0.123.
Regarding `C=CCNC(=O)[C@@H]1[C@H]2C(=O)O[C@H](c3ccccc3)[C@H](c3ccccc3)N2[C@H](c2ccc(OCCO)cc2)[C@@]12C(=O)N(C(=O)OCCOC)c1ccc(C#CCC(C(=O)OC)C(=O)OC)cc12`, the z-score in test [1] is -0.314 (inactive); in test [3] it was 7.08 (inactive); in [4], 1.72 (inactive); in test [5], -0.211 (inactive); in test [6], 0.581 (inactive); in test [7], -0.0943. The z-score in test [8] was 2.26 (inactive); in [9] it was 1.2 (inactive); in [10] it was 1.37; in [11] it was -0.906; in test [12], 0.445; in test [13] it was -0.713. For the same compound, the z-score was -1.85 in [14]; -1.34 in test [15]; 0.366 in test [16]; 0.0731 (inactive) in [17]; -0.799 in [18]; -1.16 in [19]. Further, the z-score in test [20] is 0.185 (inactive). Further, the composite z-score in test [2] stood at 0.404.
For `CCCCCCCCCCC(O)C1C=CC2C(=O)NC(=O)C2N1Nc1ccc(Cl)cc1Cl` (stereo not given), the z-score in test [1] is -2.32 (inactive); in test [3] it was 4.61 (inactive); in test [4] it was 2.51 (inactive); in test [5] it was -1.75 (inactive); in test [6] it was 1.78 (inactive); in [7] it was -0.428. The z-score was 0.684 (inactive) in test [8]; -1.86 (inactive) in [9]; -0.838 in [10]; -4.55 in test [11]; 0.061 in [12]; -3.5 in test [13]. Besides, the z-score was -3.8 in [14]; -4.21 in test [15]; -3.53 in test [16]; -0.354 (inactive) in [17]; -0.931 in test [18]; -1.08 in test [19]. The z-score in test [20] was -1.52 (inactive). In test [2], the composite z-score is 0.335.
Take `CCCCCCc1nc(-c2ccc(-c3ccc(Cl)c(Cl)c3)o2)cc2c1[Si](C(C)C)(C(C)C)O[C@H]2c1ccccc1`: the z-score in [1] is 0.321 (inactive); in test [3] it was 0.439 (inactive); in test [4] it was 0.0435 (inactive); in [5], 1.47 (inactive); in test [6], 0.333 (inactive); in [7] it was 0.205. Further, the z-score in test [8] was -1.24 (inactive); in test [9], -1.44 (inactive); in test [10], -1.49; in test [11] it was -0.793; in test [12] it was -0.0866; in [13], -1.08. For the same compound, the z-score was -0.373 in test [14]; 0.568 in test [15]; 0.474 in test [16]; -0.0412 (inactive) in test [17]; 0.278 in test [18]; -0.284 in test [19]. In [20], the z-score was 1.19 (inactive). Also, the composite z-score in test [2] was -0.598.
